# From the supplement of paper PMC3334620
# Over roughly 33,000 sequences, “E-score (-0.5 to 0.5)” has its median near -0.043; the highest 2% begin near 0.37. Shown is part of a subset that was picked to be rich in the highest values.
# Biological target: T1, Upc2 (UniProt Q12151)
# T1 sequence: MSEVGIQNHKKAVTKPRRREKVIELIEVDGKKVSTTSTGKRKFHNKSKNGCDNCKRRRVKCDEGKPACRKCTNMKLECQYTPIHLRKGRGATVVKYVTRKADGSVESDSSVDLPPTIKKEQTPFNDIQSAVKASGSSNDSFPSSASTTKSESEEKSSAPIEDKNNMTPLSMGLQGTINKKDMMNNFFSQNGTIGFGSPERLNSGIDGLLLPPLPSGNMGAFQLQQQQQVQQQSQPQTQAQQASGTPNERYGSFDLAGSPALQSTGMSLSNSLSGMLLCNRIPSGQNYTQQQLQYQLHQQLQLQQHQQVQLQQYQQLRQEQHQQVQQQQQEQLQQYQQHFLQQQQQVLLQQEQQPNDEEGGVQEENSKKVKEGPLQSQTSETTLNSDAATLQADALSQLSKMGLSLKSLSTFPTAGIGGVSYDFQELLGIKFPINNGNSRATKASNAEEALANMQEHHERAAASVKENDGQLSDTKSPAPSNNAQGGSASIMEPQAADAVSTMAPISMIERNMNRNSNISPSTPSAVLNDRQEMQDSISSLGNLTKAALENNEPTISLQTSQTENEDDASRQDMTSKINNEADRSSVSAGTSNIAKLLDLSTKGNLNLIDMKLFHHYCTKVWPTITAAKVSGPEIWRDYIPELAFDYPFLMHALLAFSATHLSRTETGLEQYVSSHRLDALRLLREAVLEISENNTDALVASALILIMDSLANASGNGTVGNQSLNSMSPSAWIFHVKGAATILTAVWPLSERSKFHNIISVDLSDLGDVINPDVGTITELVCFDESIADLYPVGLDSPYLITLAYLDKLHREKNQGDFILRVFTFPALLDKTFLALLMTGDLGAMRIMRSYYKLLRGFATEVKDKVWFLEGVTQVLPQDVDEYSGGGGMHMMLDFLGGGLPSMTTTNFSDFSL
# Assay: PBM E-score (8-mer binding enrichment) (E-score (-0.5 to 0.5)); higher = stronger / more preferred TF binding
# Conditions: protein concentration: 200 nM; construct: GST-full length
# Method: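 Universal 'all 10-mer' protein binding microarrays (Agilent AMADID 015681) probed with GST-tagged S. cerevisiae TFs (full-length or DBD) made by in vitro transcription/translation (PURExpress), about 100-200 nM. Bound TF was detected with fluorescent anti-GST. Each ungapped 8-mer (which stands for itself and its reverse complement) is scored by the PBM enrichment score (E-score), a modified Wilcoxon-Mann-Whitney statistic from -0.5 to +0.5, computed with the Universal PBM Analysis Suite. Scale: above 0.35 generally sequence-specific binding.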
row,Sequence,PBM E-score
1,AACTCGTG,0.178
2,AGTCGAGC,-0.152
3,ATGTACTA,0.0361
4,TGTCGACA,0.063
5,AGCGAACT,0.0961
6,ACAGCTAT,-0.0224
7,TAGGCAAA,-0.108
8,AAGTCGTG,-0.0736
9,TCTGATCA,-0.317
10,AATACGGG,0.229
11,GACTTAAC,0.00959
12,AATACGAT,0.395
13,ATGACTCA,0.029
14,CATGTACA,-0.00834
15,GAAGAAGC,-0.195
16,CCCATACA,-0.22
17,CTGTACAG,0.158
18,TCCGTACA,0.406
19,CCTGCAAA,-0.0886
20,CGATTGAA,0.0171
21,AAGGAAAG,-0.171
22,AGTATACG,0.455
23,GAATGCCC,0.0462
24,CCATCGAC,-0.247
25,AACGATCT,0.381

row,Sequence,PBM E-score
1,CCGTTTCA,0.159
2,TCTCCTAA,-0.00947
3,AAGATTGT,0.00873
4,AAGCTGGT,-0.0392
5,CCGAGGGC,0.094
6,CTAGTGAA,-0.126
7,TATGCGCA,0.0561
8,GAATTTGA,-0.0533
9,CGCAAGCG,0.115
10,GACGACGC,0.0643
11,TAGTTGGA,-0.109
12,ATTCGAAC,0.119
13,CCTGTACA,-0.0382
14,AATTTGTC,0.0333
15,CGGGAACG,0.404
16,AGTACGCG,0.189
17,GCAAGGAC,-0.135
18,GCTCGTAA,0.456
19,AGACGGGG,-0.147
20,CTCTTCGC,-0.12
21,CCAAGTGG,-0.186
22,ATGGGTTA,-0.00164
23,AGCCAAAA,-0.178
24,CACGACTA,-0.0651
25,TCCGAGCA,0.176

row,Sequence,PBM E-score
1,CATTTCGA,0.0247
2,GACGAACC,0.0416
3,CGTACACG,0.423
4,CGACGACA,0.173
5,ACGAAACG,0.403
6,AGTATACT,0.242
7,AAGATGCC,0.00959
8,ACGATCGG,0.295
9,CACTCGTA,0.455
10,ATCTAGCA,-0.206
11,GCAAAACA,-0.144
12,TCGTTTCA,0.406
13,CCGCTTAA,0.268
14,AGCGAGGA,0.144
15,TGAAAAAA,0.0284
16,GAATACGC,0.175
17,ATCGTACG,0.435
18,GAACCACA,-0.0218
19,AATTATGC,0.0912
20,TTATCCAA,0.0246
21,AATACGTC,0.0421
22,CGCTACGC,0.136
23,AACGACGA,0.454
24,AACAGGTC,0.056
25,CTCGCTTA,0.423

row,Sequence,PBM E-score
1,CTCGTTGA,0.313
2,GAATCTAA,0.111
3,TGCGGCAA,-0.127
4,GCCGTACC,0.379
5,CCGGCTAA,-0.199
6,ACCCACAC,0.11
7,ACGTTTAC,0.369
8,AACCACAA,-0.077
9,CCGTATGC,0.356
10,GAGTGAGA,-0.214
11,CGTATACC,0.472
12,CAGGAACG,0.396
13,AACGAGCG,0.442
14,ACGCGAGG,0.219
15,ATGAGTGA,-0.101
16,AATCGTAG,0.241
17,AAGGAACG,0.347
18,GGCACACA,-0.136
19,ATCGTTGG,0.0354
20,GGCTTTTA,-0.157
21,AGTCGCTC,0.0535
22,AGTACACG,0.198
23,CCGAGATC,0.018
24,CCGTACGA,0.443
25,CCCCGTAA,0.308

row,Sequence,PBM E-score
1,CCGTATAG,0.485
2,ATGGTACG,0.388
3,CCTTAGCA,-0.336
4,GCAACGAA,0.314
5,ACCATACA,-0.0345
6,CTCGTAAG,0.43
7,AGATACGG,0.307
8,CGTTAAGA,0.341
9,TAATGTAA,-0.0142
10,AGTTCCGC,0.0626
11,ACCGAAAT,0.141
12,AGTATGTA,0.0299
13,CACTAGGA,-0.245
14,CTCCACCC,-0.189
15,CCCTGTAG,-0.234
16,CAGATCAC,-0.266
17,AAGAACGT,0.108
18,AGTACAGC,-0.156
19,GGGAACGA,0.466
20,ATTGTATC,-0.2
21,GCGTTTAA,0.4
22,CTTAGATC,-0.0871
23,CGCGTAAG,0.205
24,ATCATACA,0.0941
25,TAGAACGA,0.383

row,Sequence,PBM E-score
1,GCGTATAC,0.454
2,GAACTGCA,-0.0845
3,CACGTAAC,0.039
4,CAGTCGCC,-0.196
5,TTTAGAAA,0.133
6,CGTACGAA,0.444
7,CGGTACGA,0.474
8,AACGATAA,0.381
9,ACTCAGTC,-0.097
10,CAACCAGC,-0.203
11,AATGTACG,0.36
12,AGATCGTA,0.387
13,GCGAGCTA,0.207
14,TGAACGCA,0.189
15,ATACGACA,0.477
16,CTCGTTAC,0.36
17,AACGTAAC,0.245
18,CAGATACG,0.375
19,GACGATCA,-0.0322
20,AGCTAATC,-0.0679
21,AAGGCACC,-0.24
22,CTATTGAC,-0.166
23,ACGAACAG,0.314
24,CACCACGC,-0.221
25,CCGGTACA,0.106

row,Sequence,PBM E-score
1,ATCCGAAC,0.146
2,GATACAAA,0.106
3,GGCAGAGA,-0.14
4,CGTTAAGC,0.432
5,AACGAATT,0.378
6,ATTACGAA,0.339
7,CCGAACGC,0.0534
8,ATGGTCTG,-0.129
9,CGTTCAGA,0.372
10,GCTTCGCA,0.186
11,AGCGAGTA,0.269
12,CCTGAGAA,-0.0858
13,ATGTACTG,-0.177
14,CGTTCCAG,0.391
15,TAATCGTA,0.42
16,CAACGATA,0.228
17,AGTGTACC,-0.0597
18,CCATACTA,-0.101
19,AGATGGCC,-0.176
20,TAAAGCCA,0.0825
21,CTTCACGC,0.0017
22,CCCTCGTC,0.122
